This is a sample that favours compounds with a hit; in the whole collection about 18% have one here.
HepG2 viability = kills HepG2 cells in TGF-b inhibitor counter-screen; AID 588856; Potency, µM (doses to about 46.1 µM), for inactives: top-dose activity change, negative = cytotoxicity, hits mostly cytotoxic; HepG2 CAGA-GFP viability, ATP luminescence, 18 h; 410,000 compounds, 0.76% hits; further: potency means the concentration at half of the fitted maximal effect
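HepG2 CAGA-GFP cells (1000/well, DMEM with 1% FBS) received compound, then TGF-beta at 500 pg/mL final, and were incubated 18 hours at 37 degrees C. Viability was read by CellTiter-Glo luminescence. Media-only wells were set as complete cell-killing and DMSO as no toxicity.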
IL-1B inflam inh = blocks inflammasome-driven IL-1 beta release; THP-1 LPS/ATP IL-1B secretion, AlphaLISA, 16 h; active compounds read low; activity change, % at 57.5 µM; 360,000 compounds, 4.7% hits; AID 743279; in the data active means activity change below about -50%; inconclusive means mostly about -30% to -49%; further: on the % scale 0 is the no-effect control and ±100 the full control effect
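THP-1 cells pretreated 1 hr with compounds (up to 57.5 uM final), then stimulated with LPS (250 ng/mL final) plus ATP (1.25 mM final); secreted IL-1B measured by AlphaLISA after 16 hr, decreased signal indicating inhibition.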
TDP1 inh = blocks human tyrosyl-DNA phosphodiesterase 1; Potency, µM (doses to about 130 µM), for the others: at the highest dose activity change, negative = inhibition, actives largely listed as inhibitors; AID 485290; recombinant TDP1, AlphaScreen DNA substrate cleavage; 350,000 compounds, 0.28% hits; further: potency means the concentration at half of the fitted maximal effect; on the % scale 0 is the no-effect control and ±100 the full control effect; nearly all actives have a fitted effect of over 40% in size
Target sequence (Q9NUW8 whole entry, looked up): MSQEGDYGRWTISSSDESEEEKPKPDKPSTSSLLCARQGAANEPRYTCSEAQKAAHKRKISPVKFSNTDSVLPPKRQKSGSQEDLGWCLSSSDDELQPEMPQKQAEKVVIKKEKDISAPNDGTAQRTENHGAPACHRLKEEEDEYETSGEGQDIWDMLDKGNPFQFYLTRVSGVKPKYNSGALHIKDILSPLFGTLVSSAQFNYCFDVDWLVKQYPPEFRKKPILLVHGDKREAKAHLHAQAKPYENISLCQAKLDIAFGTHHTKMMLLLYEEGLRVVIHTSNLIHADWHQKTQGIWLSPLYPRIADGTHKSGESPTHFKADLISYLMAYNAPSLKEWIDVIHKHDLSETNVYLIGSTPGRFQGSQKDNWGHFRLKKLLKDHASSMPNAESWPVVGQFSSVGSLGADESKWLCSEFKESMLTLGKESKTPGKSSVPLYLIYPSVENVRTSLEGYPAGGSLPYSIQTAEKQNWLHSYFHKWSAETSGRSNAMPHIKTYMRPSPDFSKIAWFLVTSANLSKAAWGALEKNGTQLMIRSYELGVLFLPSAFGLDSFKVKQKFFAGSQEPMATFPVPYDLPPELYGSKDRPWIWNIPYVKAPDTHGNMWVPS
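Signal: AlphaScreen proximity between streptavidin donor and anti-FITC acceptor beads on intact substrate. Reaction: Tdp1 1 nM, substrate 15 nM final, 5 min RT after 15 min compound preincubation.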
TDP1 cell noCPT = qHTS for Inhibitors of human tyrosyl-DNA phosphodiesterase 1 (TDP1): qHTS in cells in absence of CPT. DT40 Tdp1-/- hTDP1 cells, no CPT, ATP luminescence, 48 h. Potency, µM (top dose mostly 46.2 µM), for the others: at the top dose activity change, negative = growth inhibition, actives largely listed as inhibitors. 420,000 compounds, 15% hits. AID 686978, 2013; further: potency means the concentration at half of the fitted maximal effect; on the % scale 0 is the no-effect control and ±100 the full control effect; nearly all actives have a fitted effect of over 55% in size
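Stably hTDP1-transfected Tdp1-null chicken DT40 cells were treated with library compounds minus camptothecin and grown for at least 48 hr at 37 °C, after which cellular ATP was quantified by luminescence.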
TGFb SMAD3 inh = inhibitors of TGF-b signaling; Potency, µM (doses to about 46.1 µM), for inactives: at the highest dose activity, negative = inhibition, usual class: inhibitors; AID 588855; 410,000 compounds, 1.2% hits; HepG2 CAGA-GFP TGF-b/SMAD3 reporter, GFP fluorescence, 18 h; TGF-beta stimulated, 500 pg/mL final; further: potency means the concentration at half of the fitted maximal effect; on the % scale 0 is the no-effect control and ±100 the full control effect; nearly all actives have a fitted effect of over 65% in size
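Using HEPG2 CAGA-GFP reporter cells at 1000 cells/well, we pinned test compounds, stimulated with recombinant TGF-beta (500 pg/mL final) and measured total well GFP after 18 h.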
DT40 TDP1 CPT = growth inhibition of DT40 Tdp1-/-;hTDP1 cells with camptothecin (screen for TDP1 inhibitors); chicken DT40 Tdp1-/-;hTDP1 cells + 20 nM CPT, ATP luminescence, 48 h; Potency, µM (titrated, usually from 46.2 µM), inactives show at the top dose activity change, negative = growth inhibition, hits mostly inhibitors; 420,000 compounds, 12% hits; further: potency means the concentration at half of the fitted maximal effect; on the % scale 0 is the no-effect control and ±100 the full control effect; nearly all actives have a fitted effect of over 55% in size
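Chicken DT40 Tdp1-/- cells stably complemented with human TDP1 were seeded at 400 cells/well in medium containing 20 nM camptothecin, exposed to pin-transferred compounds, and grown at 37 °C for at least 48 hr. Viability was read as ATP luminescence.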
Active calls of the source: *; ? = inconclusive; . = no result shown; [ ] = another dose, or the depositor's remark. Unless noted, the call rests on the fitted dose curve; in most records, active means well fitted curve in the direction sought with a large enough effect; inconclusive means small, poorly fitted or top-dose-only effect, or another doubt; inactive means no such curve, though single readings can be large; an effect the other way counts as inactive or inconclusive.

SMILES	HepG2 viability	IL-1B inflam inh	TDP1 inh	TDP1 cell noCPT	TGFb SMAD3 inh	DT40 TDP1 CPT
CC(=O)CCc1ccc(OCC(O)CNC2CCCc3ccccc32)cc1 (stereo not drawn)	8%	-11	0%	?	-5%	?
Cc1ccc(C2c3c(-c4ccccc4O)n[nH]c3C(=O)N2CCCO)cc1 (stereo not drawn)	3%	.	7%	29µM*	38%	18µM*
CCCCc1ccc(NC(=O)N[C@H](C(=O)O)C(C)C)cc1	-9%	19	0%[56.1 µM]	7.3µM*	13%	16µM*
Cc1noc(C)c1S(=O)(=O)N(CC(=O)NCCc1ccc(Cl)cc1)c1ccc(C(C)C)cc1	-14%	.	2%	?	-1%	?
CCCCC=O	.	.	3%	.	.	.
COc1ccc(C2CC(c3ccc4ccccc4c3OC(C)=O)=NN2C(=O)/C=C/c2ccccc2)cc1 (stereo not drawn)	-9%	-1	3%	?	?	?
CCOC(=O)N1CCN(C(=O)CS(=O)(=O)c2cn(Cc3ccccc3C)c3ccccc23)CC1	-13%	16	3%	?	-10%	-3%
O=C(Nc1nc2ccccc2n1Cc1ccccc1)c1ccc(COc2ccccc2[N+](=O)[O-])o1	-24%	39	6%	?	2%	?
CCOC(=O)C1=CCN(S(=O)(=O)c2ccccc2C)C1c1ccc(Cl)cc1 (stereo not drawn)	-26%	8	.	15µM*	?	?
COC(=O)c1ccc(CNC(=O)C2CCC(=O)N(CCCc3ccccc3)C2)cc1 (stereo not drawn)	-1%	0	-4%	?	1%	13µM*
O=C(Nc1cccc([N+](=O)[O-])c1)c1cc(S(=O)(=O)N2CCOCC2)cs1	-14%	-20	5%	?	-14%	?
COc1ccc(OC)c(COC(=O)c2cccc(S(=O)(=O)N3CCCCC3)c2)c1	0%	0	-5%	-24%	-13%	-18%
O=C(c1cccc(S(=O)(=O)N2CCN(c3ccc(F)cc3)CC2)c1)N1CCCC1	-7%	-9	0%	?	12%	?
CCCc1cc(=O)oc2cc(OCC(=O)Nc3cc(C)on3)ccc12	7%	17	0%	-11%	8%	-14%
OCCNc1nc2ccccc2n1CCN1CCCCC1	16%	-7	-9%[56.1 µM]	2%	28%	-13%
O=c1c2cnn(-c3ccccc3)c2nc(-c2ccco2)n1-c1ccccc1	0%	-55*	-2%	21µM*	-7%	?
CCOc1cc2ccccc2cc1C(=O)OCC(=O)Nc1ccc(Br)cc1	-3%	.	.	-5%	4%	-29%
Cc1cc(C(=O)N2CCC2(C)C(=O)Nc2cccc3c2CCCC3)nn1C (stereo not drawn)	-3%	-4	.	?	?	?
CC(=O)NC(CC(=O)NNC(=O)COc1c(C)cccc1C)c1ccccc1 (stereo not drawn)	-1%	20	0%	-1%	-27%	-1%
Cc1cc(C)c2cc(C(=O)N3CCc4ccccc4C3)[nH]c2c1	-45%	16	.	?	-6%	?
COc1ccc(NC(=O)C(=O)N2N=C(C(C)C)CC2(O)C(F)(F)F)cc1 (stereo not drawn)	9%	-12	6%	5µM*	-6%	5.8µM*
CCOc1ccccc1NS(=O)(=O)c1ccc(-c2cnc(C3CC3)o2)cc1	-31%	66	3%	0.023µM*	4.5µM*	0.0082µM*
CCOc1cc(/C=C(/C#N)C(=O)Nc2ccc(O)cc2)cc(Br)c1O	-32%	33	3%	0.92µM*	?	0.65µM*
COc1ccc(N2C(=O)c3ccccc3NC(=O)C2C(=O)NCCc2ccccc2F)cc1 (stereo not drawn)	.	2	.	?	.	?
O=C(C(=O)N1CCN(c2ccccc2F)CC1)c1ccccc1	.	3	.	-8%	.	-11%
SMILES	HepG2 viability	IL-1B inflam inh	TDP1 inh	TDP1 cell noCPT	TGFb SMAD3 inh	DT40 TDP1 CPT
COc1ccc(OC)c(S(=O)(=O)N2CCCCC2C(=O)N2CCN(c3ccccn3)CC2)c1 (stereo not drawn)	1%	-13	3%	-21%	2%	?
CN(C)S(=O)(=O)c1ccc2nnn(OCC(=O)NC34CC5CC(CC(C5)C3)C4)c2c1	6%	13	5%	26µM*	-4%	?
S=C(NCc1ccccc1)Nc1ccncc1	-6%	38	4%[56.1 µM]	?	0%	10µM*
CC1(C)c2ccccc2N2CC(=O)NC21/C=C/c1ccco1 (stereo not drawn)	-6%	-3	-5%	23µM*	-6%	?
Cc1cccc(Cn2c(CNC(=O)c3ccccc3)nc3ccccc32)c1	-37%	.	-2%	?	?	-23%
C(=C\c1nc(-c2ccncc2)no1)/c1ccccc1	3%	-22	-3%	16µM*	-2%	-7%
O=C(CC1(O)C(=O)Nc2ccc(Br)cc21)c1ccc2c(c1)OCO2 (stereo not drawn)	2%	48	1%	?	0%	26µM*
COc1ccc(NC(=O)CN(C)S(=O)(=O)c2ccc(Br)s2)cc1OC	-14%	37	1%	-24%	-6%	?
COc1ccc(-c2csc(/C(C#N)=C\c3ccc(O)c([N+](=O)[O-])c3)n2)cc1OC	-16%	11	9%	?	-15%	?
CS(=O)(=O)Nc1cccc(C(=O)CC2(O)C(=O)Nc3ccc(Br)cc32)c1 (stereo not drawn)	-17%	39	2%	21µM*	-18%	?
Cc1nc(N2CCOCC2)c2nc(-c3ccccc3)n(CCN3CCOCC3)c2n1	.	.	6%	.	.	.
O=C(CCCSc1ccc(Cl)cc1)Nc1cc(S(=O)(=O)N2CCOCC2)ccc1O	-23%	28	4%	23µM*	?	18µM*
Nc1nc2ccccc2n1S(=O)(=O)c1ccc(Cl)cc1	-14%	-16	.	?	-28%	?
CCCCC(c1nc2ccccc2[nH]1)n1c(-c2ccccc2)nc2ccccc21 (stereo not drawn)	-3%	0	.	-12%	-25%	-15%
O=C(Nc1cc(S(=O)(=O)N2CCCCC2)ccc1N1CCCCC1)C1CC1	0%	-3	4%	16µM*	-10%	-93%
COc1ccc(Cl)cc1NC(=O)c1c(NCc2ccc(C)o2)sc2c1CCC(C)C2 (stereo not drawn)	-28%	.	4%	16µM*	-14%	?
CC(CC(F)(F)F)N1CCC(n2nccc2NC(=O)CCCc2ccccc2)CC1 (stereo not drawn)	-16%	-15	4%	?	-17%	?
Cc1nn2c(=O)cc(COC(=O)c3ccc(NC(=O)c4ccc(C(C)(C)C)cc4)cc3)nc2s1	4%	.	-9%	16µM*	0%	?
CC1(C)CNC(=O)c2sc(N3CCOCC3)nc2C1	-11%	-17	0%	21µM*	38%	8.2µM*
